Results published in PubChem BioAssay (NCI).
“And” between values parts separate entries of the source, which are not always exact repeats. Equal values may be shown once. The panel holds about 79,000 compounds, 15% with a hit somewhere; the sample as a whole holds those more often. The source made the active and inactive calls. Cut-off read from the data, not from the text of the source: active = growth inhibition above about 70%; inactive = the rest.

Tests used:
[1] = NCI Yeast Anticancer Drug Screen. Data for the rad52 strain (AID 147);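 note: 0% = growth of vehicle-treated control cultures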; settings: S. cerevisiae rad52 mutant growth inhibition, hits give high values
Method in brief: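 Vehicle-treated cultures served as the reference for growth inhibition of compound-exposed yeast bearing a DNA repair mutation.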

[2] = NCI Yeast Anticancer Drug Screen. Data for the wt1 strain (AID 149);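 note: 0% = growth of vehicle-treated wt1 cultures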; settings: S. cerevisiae wt1 strain (SPY 50644) growth inhibition, hits give high values
Method in brief: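 Measured: growth of wt1 yeast under compound versus vehicle treatment, reported as inhibition.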

[3] = NCI Yeast Anticancer Drug Screen. Data for the rad50EPP+ strain (AID 151);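 note: 0% = growth of vehicle-treated control cultures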; settings: S. cerevisiae rad50 mutant strain, hits give high values
Method in brief: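 In this screen, rad50EPP+ yeast were exposed to compounds. Growth inhibition was scored against vehicle-treated controls.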

[4] = NCI Yeast Anticancer Drug Screen. Data for the mgt1 strain (AID 153); settings: S. cerevisiae mgt1 mutant growth inhibition, hits give high values
Method in brief: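 mgt1 strain exposed; growth vs vehicle control recorded as inhibition.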

[5] = NCI Yeast Anticancer Drug Screen. Data for the rad50 strain (AID 155);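 note: 0% = growth of vehicle-only cultures of the same strain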; settings: S. cerevisiae rad50 strain growth inhibition, hits give high values
Method in brief: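 Growth of the mutant yeast was measured after compound exposure and referenced to vehicle-treated cultures.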

[6] = NCI Yeast Anticancer Drug Screen. Data for the mec2-1 strain (AID 157); settings: S. cerevisiae mec2-1 strain, hits give high values
Method in brief: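 Vehicle-treated cultures served as reference for growth inhibition of compound-exposed mec2-1 yeast.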

[7] = NCI Yeast Anticancer Drug Screen. Data for the rad14 strain (AID 159);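 note: 0% = growth of vehicle-treated control cultures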; settings: S. cerevisiae rad14 strain growth inhibition, hits give high values
Method in brief: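 Here, inhibition of yeast growth was measured after compound exposure, using a strain with a genetic defect in DNA damage repair and vehicle-treated cultures as the reference.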

[8] = NCI Yeast Anticancer Drug Screen. Data for the sgs1 mgt1 strain (AID 161);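 note: 0% = growth of cultures given vehicle only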; settings: S. cerevisiae sgs1 mgt1 strain, hits give high values
Method in brief: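 Mutant yeast exposed to compound; growth scored against vehicle-only wells.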

[9] = NCI Yeast Anticancer Drug Screen. Data for the CLN2oe strain (AID 163);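 note: 0% = growth of vehicle-only control cultures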; settings: S. cerevisiae CLN2oe strain, hits give high values
Method in brief: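 Inhibition relative to vehicle-treated yeast is reported. Cells: strain with genetic alteration in cell-cycle control, grown with compound.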

[10] = NCI Yeast Anticancer Drug Screen. Data for the cln2 rad14 strain (AID 165);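 note: 0% = growth equal to vehicle treated cultures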; settings: S. cerevisiae cln2 rad14 strain, hits give high values
Method in brief: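 Each compound was tested on cln2 rad14 yeast. Inhibition of growth was calculated against vehicle-exposed controls.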

[11] = NCI Yeast Anticancer Drug Screen. Data for the bub3 strain (AID 167); settings: S. cerevisiae bub3 mutant strain, hits give high values
Method in brief: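 Whole-cell yeast assay. The mutant strain was incubated with compounds, and growth inhibition was determined by comparison with vehicle-treated cells.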

[12] = NCI Yeast Anticancer Drug Screen. Data for the wt2 strain (AID 169);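 note: 0% = growth of vehicle-treated yeast cultures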; settings: S. cerevisiae wt2 strain growth inhibition, hits give high values
Method in brief: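 Inhibition of yeast growth was determined after compound treatment, normalised to controls receiving only vehicle.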

[13] = NCI Yeast Anticancer Drug Screen. Data for the mlh1 strain (AID 171);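 note: 0% = growth of vehicle-treated control cultures of the same strain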; settings: S. cerevisiae mlh1 strain growth inhibition, hits give high values
Method in brief: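 Vehicle-normalised growth inhibition of a repair- or checkpoint-altered yeast strain following compound treatment.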

[14] = NCI Yeast Anticancer Drug Screen. Data for the sgs1 strain (AID 173);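 note: 0% = growth of vehicle-only control cultures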; settings: S. cerevisiae sgs1 mutant, hits give high values
Method in brief: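 Screen format: yeast with repair or checkpoint alterations, compound exposure, growth read relative to vehicle.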

[15] = NCI Yeast Anticancer Drug Screen. Data for the mlh1 rad18 strain (AID 175); settings: S. cerevisiae mlh1 rad18 strain growth inhibition, hits give high values
Method in brief: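 Vehicle-treated cultures served as the reference for growth inhibition in a yeast strain carrying DNA damage repair alterations exposed to each compound.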

[16] = NCI Yeast Anticancer Drug Screen. Data for the rad18 strain (AID 177); settings: S. cerevisiae rad18 mutant growth inhibition, hits give high values
Method in brief: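 Test articles were incubated with altered yeast defective in DNA damage repair. Results are given as inhibition of growth versus vehicle.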

[17] = at 5.0 µM (retest, dose inferred, filed as 0.5)
[18] = at 50.0 µM (retest, dose inferred, filed as 5.0)

Measured: growth inhibition

COc1cc(/C=C2\CCC/C(=C\c3ccc(O)c(OC)c3)C2=O)ccc1O
inactive: [1]; at 1.2 µM -6% | [1]; at 3.7 µM -6% | [1]; at 11.0 µM 9% | [1]; at 33.0 µM 11% | [1]; at 100.0 µM 4% | [2]; at 1.2 µM 1% | [2]; at 3.7 µM 10% | [2]; at 11.0 µM 15% | [2]; at 33.0 µM 12% | [2]; at 100.0 µM 15% | [3]; at 1.2 µM 0% | [3]; at 3.7 µM -2% | [3]; at 11.0 µM 24% | [3]; at 33.0 µM 22% | [3]; at 100.0 µM 15% | [4]; at 1.2 µM 0% | [4]; at 3.7 µM -1% | [4]; at 11.0 µM 1% | [4]; at 33.0 µM 0% | [4]; at 100.0 µM -3% | [5]; at 1.2 µM -30% | [5]; at 3.7 µM -9% | [5]; [17] 13% | [5]; at 11.0 µM -7% | [5]; at 33.0 µM -7% | [5]; [18] 12% | [5]; at 50.0 µM 2.8% and 9.55% | [5]; at 100.0 µM 8% | [6]; at 1.2 µM -1% | [6]; at 3.7 µM 0% | [6]; [17] 4% | [6]; at 11.0 µM 1% | [6]; at 33.0 µM 0% | [6]; [18] 15% | [6]; at 50.0 µM -13.1% and 63.1% | [6]; at 100.0 µM 0% | [7]; at 1.2 µM 5% | [7]; at 3.7 µM -3% | [7]; at 11.0 µM 12% | [7]; at 33.0 µM 4% | [7]; at 100.0 µM 5% | [8]; [17] 8% | [8]; [18] 57% | [8]; at 50.0 µM -12.4% and 59.1% | [9]; at 1.2 µM -7% | [9]; at 3.7 µM -6% | [9]; at 11.0 µM -7% | [9]; at 33.0 µM -5% | [9]; at 100.0 µM -6% | [10]; [17] -4% | [10]; [18] 6% | [10]; at 50.0 µM 1.65% and 9.95% | [11]; at 1.2 µM -5% | [11]; at 3.7 µM -2% | [11]; [17] 1% | [11]; at 11.0 µM -2% | [11]; at 33.0 µM -4% | [11]; [18] 15% | [11]; at 50.0 µM -24.9% and 44% | [11]; at 100.0 µM -12% | [12]; at 1.2 µM 6% | [12]; at 3.7 µM 16% | [12]; at 11.0 µM 22% | [12]; at 33.0 µM 27% | [12]; at 100.0 µM 18% | [13]; at 1.2 µM -8% | [13]; at 3.7 µM -2% | [13]; at 11.0 µM -2% | [13]; at 33.0 µM -1% | [13]; at 100.0 µM -2% | [14]; at 1.2 µM -15% | [14]; at 3.7 µM -10% | [14]; at 11.0 µM 3% | [14]; at 33.0 µM 5% | [14]; at 100.0 µM -6% | [15]; [17] -3% | [15]; [18] 6% | [15]; at 50.0 µM -13.2% and 11.4% | [16]; at 1.2 µM -7% | [16]; at 3.7 µM 5% | [16]; at 11.0 µM 3% | [16]; at 33.0 µM 1% | [16]; at 100.0 µM -7%

COc1cc(O)c(O)c(C(C)(C)C)c1
inactive: [1]; at 1.2 µM -1% | [1]; at 3.7 µM 3% | [1]; at 11.0 µM 5% | [1]; at 33.0 µM 10% | [1]; at 100.0 µM 19% | [2]; at 1.2 µM -1% | [2]; at 3.7 µM -1% | [2]; at 11.0 µM 4% | [2]; at 33.0 µM 3% | [2]; at 100.0 µM 4% | [3]; at 1.2 µM 12% | [3]; at 3.7 µM 16% | [3]; at 11.0 µM 41% | [3]; at 33.0 µM 53% | [3]; at 100.0 µM 50% | [4]; at 1.2 µM -2% | [4]; at 3.7 µM -2% | [4]; at 11.0 µM 4% | [4]; at 33.0 µM 24% | [4]; at 100.0 µM 12% | [5]; at 1.2 µM 0% | [5]; at 3.7 µM -2% | [5]; [17] 10% | [5]; at 11.0 µM 3% | [5]; at 33.0 µM 6% | [5]; [18] 38% | [5]; at 50.0 µM 63.7% | [5]; at 100.0 µM 12% | [6]; at 1.2 µM -3% | [6]; at 3.7 µM -1% | [6]; [17] 4% | [6]; at 11.0 µM 0% | [6]; at 33.0 µM 5% | [6]; [18] 16% | [6]; at 50.0 µM 59.5% | [6]; at 100.0 µM 18% | [7]; at 1.2 µM -1% | [7]; at 3.7 µM -3% | [7]; at 11.0 µM 5% | [7]; at 33.0 µM 10% | [7]; at 100.0 µM 19% | [8]; [17] 2% | [8]; [18] 50% | [8]; at 50.0 µM 63.8% | [9]; at 1.2 µM -1% | [9]; at 3.7 µM -3% | [9]; at 11.0 µM 3% | [9]; at 33.0 µM -3% | [9]; at 100.0 µM -6% | [10]; [17] -14% | [10]; [18] 18% | [10]; at 50.0 µM 4.65% | [11]; at 1.2 µM -6% | [11]; at 3.7 µM -5% | [11]; [17] 0% | [11]; at 11.0 µM 2% | [11]; at 33.0 µM 7% | [11]; at 50.0 µM 61.1% | [11]; at 100.0 µM 17% | [12]; at 1.2 µM -1% | [12]; at 3.7 µM 0% | [12]; at 11.0 µM 8% | [12]; at 33.0 µM 12% | [12]; at 100.0 µM 17% | [13]; at 1.2 µM 3% | [13]; at 3.7 µM 3% | [13]; at 11.0 µM 9% | [13]; at 33.0 µM 15% | [13]; at 100.0 µM 26% | [14]; at 1.2 µM 1% | [14]; at 3.7 µM 7% | [14]; at 11.0 µM 16% | [14]; at 33.0 µM 8% | [14]; at 100.0 µM 43% | [15]; [17] 20% | [15]; at 50.0 µM 22.9% | [16]; at 1.2 µM 0% | [16]; at 3.7 µM 1% | [16]; at 11.0 µM -17% | [16]; at 33.0 µM 8% | [16]; at 100.0 µM 16%
active: [11]; [18] 82% | [15]; [18] 82%
